Experimental data: article PMC5700166

Target: GST-Hu-p50 (Homo sapiens, UniProt P19838 7-356)
Experiment: protein-binding microarray (PBM); PBM: ~300 nM protein, 6 mM HEPES pH 7.8, 80 mM KCl, 0.5 mM EDTA, 0.5 mM EGTA, 6% glycerol, 35 ng/ul poly-dIdC, 1% milk, 1 h, room temperature; Ap Aiptasia and Nv Nematostella (sea anemones) / Co Capsaspora / Aq Amphimedon (sponge) / Dm Drosophila / Hu human; RHD is the Rel homology domain; high values mean tight binding
Settings: dsDNA, one strand shown

GST-Hu-p50, sequence (P19838 7-356): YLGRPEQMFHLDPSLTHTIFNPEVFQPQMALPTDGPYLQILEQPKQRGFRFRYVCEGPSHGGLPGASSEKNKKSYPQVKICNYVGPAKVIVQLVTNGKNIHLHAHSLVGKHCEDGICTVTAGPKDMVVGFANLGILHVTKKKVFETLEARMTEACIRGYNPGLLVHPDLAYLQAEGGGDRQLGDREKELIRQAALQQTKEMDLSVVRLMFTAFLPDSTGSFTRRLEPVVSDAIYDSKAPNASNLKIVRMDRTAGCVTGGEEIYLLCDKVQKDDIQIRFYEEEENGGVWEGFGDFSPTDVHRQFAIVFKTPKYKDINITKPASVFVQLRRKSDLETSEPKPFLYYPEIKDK

Sequence	binding signal
CCGATTAACATCAATTTAGACGGTGATGTTAATCGGGTCTTGATTCGCTTGACGCTGCTG	1.58 z-score
CCGATTAACATCAGGTAACCCCATGATGTTAATCGGGTCTTGATTCGCTTGACGCTGCTG	1.35 z-score
CCGATTAACATCATACAAGGGAGTGATGTTAATCGGGTCTTGATTCGCTTGACGCTGCTG	1.09 z-score
